Calls of active or inactive are those of the source. The rule behind the calls is not given here.
molecular target: Muscarinic acetylcholine receptor M3 (Homo sapiens) (UniProt P20309); assay: off-target M3 muscarinic calcium response – cell-based, CHO-K1 hM3, Fluo-4 calcium flux, ACh EC20, counter-screen for M5 NAM project (AID 743103); conditions: series mostly up to 30 µM; % of max ACh response: at the top concentration

SMILES | % of max ACh response
O=C(c1ccc(F)cc1)N1CCN2C(=O)c3ccccc3C12c1ccccc1 (stereo not given) | 73.3 (inactive)
O=C(c1cc(F)cc(F)c1)N1CCN2C(=O)c3ccccc3C12c1ccc(Cl)cc1 (stereo not given) | 81.5 (inactive)
O=C(c1ccc(F)c(F)c1)N1CCN2C(=O)c3ccccc3[C@@]12c1ccc(Cl)cc1 | 53.5 (inactive)
O=C(c1ccc(F)c(F)c1)N1CCN2C(=O)c3ccccc3C12c1ccccc1 (stereo not given) | 80.1 (inactive)
O=C(c1ccc(F)c(F)c1)N1CCN2C(=O)c3ccccc3C12c1ccc(Cl)cc1 (stereo not given) | 75.5 (inactive)

— PubChem BioAssay AID743103 (Vanderbilt Specialized Chemistry Center, 2013)
